The test system of experiment [1] is Epidermal growth factor receptor (Homo sapiens), P00533 [T790M]. The conditions noted are these: at 1 µM.
Experiment [2] relates to Epidermal growth factor receptor (Homo sapiens), P00533 [L858R,T790M]. The conditions noted are these: at 0.1 µM.
Experiment [3] has the same test system. The following applies: at 1 µM.
For experiment [4], the target named is Ephrin type-A receptor 2 (Homo sapiens) (UniProt P29317). The conditions noted are these: at 0.1 µM.
Experiment [5] shares this target. The following applies: at 1 µM.
For experiment [6], the target named is T1, Ephrin type-A receptor 3 (Homo sapiens) (UniProt P29320).
T1 sequence (whole entry): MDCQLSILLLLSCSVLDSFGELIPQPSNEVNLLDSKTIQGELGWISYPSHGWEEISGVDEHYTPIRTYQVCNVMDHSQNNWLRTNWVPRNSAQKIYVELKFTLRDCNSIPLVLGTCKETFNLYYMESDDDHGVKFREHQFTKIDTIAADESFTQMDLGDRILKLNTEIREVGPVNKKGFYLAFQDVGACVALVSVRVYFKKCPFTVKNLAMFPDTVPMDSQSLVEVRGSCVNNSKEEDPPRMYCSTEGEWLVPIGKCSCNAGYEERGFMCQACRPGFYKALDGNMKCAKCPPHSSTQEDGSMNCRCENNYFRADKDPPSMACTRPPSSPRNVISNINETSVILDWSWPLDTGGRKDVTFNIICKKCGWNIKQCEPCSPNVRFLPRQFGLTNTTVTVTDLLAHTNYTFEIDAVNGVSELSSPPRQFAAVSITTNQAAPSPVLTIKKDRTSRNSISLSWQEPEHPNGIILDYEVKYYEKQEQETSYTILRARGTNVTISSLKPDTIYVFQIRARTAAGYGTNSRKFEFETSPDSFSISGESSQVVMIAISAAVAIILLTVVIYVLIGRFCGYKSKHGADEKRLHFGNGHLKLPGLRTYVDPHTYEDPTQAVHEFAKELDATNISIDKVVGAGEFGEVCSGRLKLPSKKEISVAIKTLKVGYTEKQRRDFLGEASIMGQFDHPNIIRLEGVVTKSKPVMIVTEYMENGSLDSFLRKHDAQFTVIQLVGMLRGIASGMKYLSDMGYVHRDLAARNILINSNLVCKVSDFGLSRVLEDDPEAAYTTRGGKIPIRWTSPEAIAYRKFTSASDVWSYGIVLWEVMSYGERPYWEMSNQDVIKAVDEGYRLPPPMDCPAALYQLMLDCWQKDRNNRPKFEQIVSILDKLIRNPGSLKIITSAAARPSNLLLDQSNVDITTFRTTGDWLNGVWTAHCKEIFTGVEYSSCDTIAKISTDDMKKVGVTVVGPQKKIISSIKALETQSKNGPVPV
The conditions noted are these: at 0.1 µM.

The target of experiment [7] is T1, Ephrin type-A receptor 3 (Homo sapiens). The following applies: at 1 µM.
The target in experiment [8] is Ephrin type-A receptor 4 (Homo sapiens) (UniProt P54764). The conditions noted are these: at 0.1 µM.
Experiment [9] has the same target. The following applies: at 1 µM.
Experiment [10] has as its target T2, Ephrin type-B receptor 2 (Homo sapiens) (UniProt P29323).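 Also: reported as mean inhibition of EPHB2, from the GSK PKIS dataset.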
T2 sequence (whole entry): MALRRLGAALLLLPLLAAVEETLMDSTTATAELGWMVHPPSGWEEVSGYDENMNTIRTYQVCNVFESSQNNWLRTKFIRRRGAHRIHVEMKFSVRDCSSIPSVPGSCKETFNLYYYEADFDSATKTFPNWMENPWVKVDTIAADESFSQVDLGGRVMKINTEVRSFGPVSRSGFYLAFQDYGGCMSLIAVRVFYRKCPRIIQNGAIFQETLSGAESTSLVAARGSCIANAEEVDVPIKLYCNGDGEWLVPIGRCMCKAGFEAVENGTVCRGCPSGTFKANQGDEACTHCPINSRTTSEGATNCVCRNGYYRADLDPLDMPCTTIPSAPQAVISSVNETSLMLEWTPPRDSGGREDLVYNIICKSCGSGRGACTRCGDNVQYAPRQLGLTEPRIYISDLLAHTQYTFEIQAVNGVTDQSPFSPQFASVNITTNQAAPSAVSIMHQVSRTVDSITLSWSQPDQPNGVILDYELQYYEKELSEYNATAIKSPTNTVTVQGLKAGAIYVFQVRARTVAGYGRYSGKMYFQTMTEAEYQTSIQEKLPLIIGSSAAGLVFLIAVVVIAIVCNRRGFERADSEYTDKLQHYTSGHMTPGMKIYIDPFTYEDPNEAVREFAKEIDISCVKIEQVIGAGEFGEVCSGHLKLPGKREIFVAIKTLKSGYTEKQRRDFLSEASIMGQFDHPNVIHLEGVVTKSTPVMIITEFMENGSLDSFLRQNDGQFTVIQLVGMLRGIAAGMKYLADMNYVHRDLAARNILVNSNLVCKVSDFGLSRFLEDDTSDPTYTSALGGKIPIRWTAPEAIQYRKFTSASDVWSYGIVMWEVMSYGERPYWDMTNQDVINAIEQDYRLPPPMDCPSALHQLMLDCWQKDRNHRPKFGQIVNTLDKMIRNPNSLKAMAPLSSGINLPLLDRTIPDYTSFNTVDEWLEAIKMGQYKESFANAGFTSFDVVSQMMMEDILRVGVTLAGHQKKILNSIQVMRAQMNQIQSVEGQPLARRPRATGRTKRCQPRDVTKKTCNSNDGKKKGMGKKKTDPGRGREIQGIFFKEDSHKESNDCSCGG
The conditions noted are these: at 0.1 µM.

Sequence of Epidermal growth factor receptor (Homo sapiens), P00533 [L858R,T790M] (P00533 whole entry T790M/L858R, looked up): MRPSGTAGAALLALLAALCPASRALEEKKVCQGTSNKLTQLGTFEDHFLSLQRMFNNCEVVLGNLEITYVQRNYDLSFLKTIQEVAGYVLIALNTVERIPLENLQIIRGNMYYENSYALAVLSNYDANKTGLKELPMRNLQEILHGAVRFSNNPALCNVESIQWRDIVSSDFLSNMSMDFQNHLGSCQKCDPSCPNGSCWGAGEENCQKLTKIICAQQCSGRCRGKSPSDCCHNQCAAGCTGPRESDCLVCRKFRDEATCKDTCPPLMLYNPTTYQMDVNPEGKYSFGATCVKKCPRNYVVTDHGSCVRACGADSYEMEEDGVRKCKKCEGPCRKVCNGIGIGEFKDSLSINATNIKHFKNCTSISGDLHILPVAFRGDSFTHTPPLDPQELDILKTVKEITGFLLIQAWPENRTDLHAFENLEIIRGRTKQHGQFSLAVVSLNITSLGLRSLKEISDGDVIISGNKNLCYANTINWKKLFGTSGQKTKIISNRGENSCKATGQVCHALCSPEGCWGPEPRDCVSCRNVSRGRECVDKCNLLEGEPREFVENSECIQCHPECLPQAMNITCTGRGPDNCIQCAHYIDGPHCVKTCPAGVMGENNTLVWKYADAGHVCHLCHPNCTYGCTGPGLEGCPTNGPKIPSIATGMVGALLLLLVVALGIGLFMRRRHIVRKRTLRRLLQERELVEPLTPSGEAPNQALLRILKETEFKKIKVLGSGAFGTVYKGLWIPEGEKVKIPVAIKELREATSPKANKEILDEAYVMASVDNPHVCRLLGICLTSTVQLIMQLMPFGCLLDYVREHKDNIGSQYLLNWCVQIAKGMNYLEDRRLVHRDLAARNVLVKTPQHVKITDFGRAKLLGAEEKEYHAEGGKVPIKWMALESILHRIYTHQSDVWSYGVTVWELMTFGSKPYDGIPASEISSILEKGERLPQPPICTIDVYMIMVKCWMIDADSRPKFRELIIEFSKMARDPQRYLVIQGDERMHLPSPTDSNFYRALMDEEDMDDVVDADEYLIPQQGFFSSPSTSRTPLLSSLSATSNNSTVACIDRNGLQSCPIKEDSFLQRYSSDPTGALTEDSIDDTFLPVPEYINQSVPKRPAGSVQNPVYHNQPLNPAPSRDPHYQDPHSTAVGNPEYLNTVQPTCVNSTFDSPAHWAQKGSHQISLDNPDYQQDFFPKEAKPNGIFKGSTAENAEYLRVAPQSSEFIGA
Sequence of Epidermal growth factor receptor (Homo sapiens), P00533 [T790M] (P00533 whole entry T790M): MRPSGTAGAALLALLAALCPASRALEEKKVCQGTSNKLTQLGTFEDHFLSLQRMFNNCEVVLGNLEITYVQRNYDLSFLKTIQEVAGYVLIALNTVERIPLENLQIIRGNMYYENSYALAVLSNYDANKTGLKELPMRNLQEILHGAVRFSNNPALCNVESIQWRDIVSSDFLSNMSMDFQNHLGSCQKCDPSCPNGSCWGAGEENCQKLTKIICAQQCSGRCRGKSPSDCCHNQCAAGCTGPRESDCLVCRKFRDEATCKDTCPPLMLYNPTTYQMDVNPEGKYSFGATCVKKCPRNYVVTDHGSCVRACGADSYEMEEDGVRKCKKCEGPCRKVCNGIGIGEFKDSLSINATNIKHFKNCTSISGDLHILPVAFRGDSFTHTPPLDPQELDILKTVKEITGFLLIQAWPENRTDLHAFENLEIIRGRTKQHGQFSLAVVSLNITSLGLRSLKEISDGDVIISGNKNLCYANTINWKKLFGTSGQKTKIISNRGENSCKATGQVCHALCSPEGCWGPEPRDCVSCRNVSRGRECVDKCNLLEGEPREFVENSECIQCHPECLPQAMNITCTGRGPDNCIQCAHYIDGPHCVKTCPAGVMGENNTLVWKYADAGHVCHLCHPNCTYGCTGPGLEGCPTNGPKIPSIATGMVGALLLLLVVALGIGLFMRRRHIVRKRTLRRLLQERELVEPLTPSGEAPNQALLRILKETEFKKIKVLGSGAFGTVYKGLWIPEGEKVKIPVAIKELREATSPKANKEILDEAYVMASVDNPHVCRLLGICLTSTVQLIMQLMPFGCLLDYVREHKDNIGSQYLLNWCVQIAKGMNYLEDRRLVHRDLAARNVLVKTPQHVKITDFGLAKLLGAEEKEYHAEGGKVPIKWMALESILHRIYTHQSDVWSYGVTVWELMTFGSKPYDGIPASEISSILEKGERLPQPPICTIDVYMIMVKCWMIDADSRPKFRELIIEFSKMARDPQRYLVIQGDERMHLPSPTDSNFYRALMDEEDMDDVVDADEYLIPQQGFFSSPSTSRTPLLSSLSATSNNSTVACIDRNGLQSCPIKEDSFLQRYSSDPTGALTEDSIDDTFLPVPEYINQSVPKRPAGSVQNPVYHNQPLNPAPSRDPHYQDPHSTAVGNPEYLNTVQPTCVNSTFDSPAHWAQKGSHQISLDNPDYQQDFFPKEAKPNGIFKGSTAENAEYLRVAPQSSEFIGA
Sequence of Ephrin type-A receptor 4 (Homo sapiens) (P54764 whole entry): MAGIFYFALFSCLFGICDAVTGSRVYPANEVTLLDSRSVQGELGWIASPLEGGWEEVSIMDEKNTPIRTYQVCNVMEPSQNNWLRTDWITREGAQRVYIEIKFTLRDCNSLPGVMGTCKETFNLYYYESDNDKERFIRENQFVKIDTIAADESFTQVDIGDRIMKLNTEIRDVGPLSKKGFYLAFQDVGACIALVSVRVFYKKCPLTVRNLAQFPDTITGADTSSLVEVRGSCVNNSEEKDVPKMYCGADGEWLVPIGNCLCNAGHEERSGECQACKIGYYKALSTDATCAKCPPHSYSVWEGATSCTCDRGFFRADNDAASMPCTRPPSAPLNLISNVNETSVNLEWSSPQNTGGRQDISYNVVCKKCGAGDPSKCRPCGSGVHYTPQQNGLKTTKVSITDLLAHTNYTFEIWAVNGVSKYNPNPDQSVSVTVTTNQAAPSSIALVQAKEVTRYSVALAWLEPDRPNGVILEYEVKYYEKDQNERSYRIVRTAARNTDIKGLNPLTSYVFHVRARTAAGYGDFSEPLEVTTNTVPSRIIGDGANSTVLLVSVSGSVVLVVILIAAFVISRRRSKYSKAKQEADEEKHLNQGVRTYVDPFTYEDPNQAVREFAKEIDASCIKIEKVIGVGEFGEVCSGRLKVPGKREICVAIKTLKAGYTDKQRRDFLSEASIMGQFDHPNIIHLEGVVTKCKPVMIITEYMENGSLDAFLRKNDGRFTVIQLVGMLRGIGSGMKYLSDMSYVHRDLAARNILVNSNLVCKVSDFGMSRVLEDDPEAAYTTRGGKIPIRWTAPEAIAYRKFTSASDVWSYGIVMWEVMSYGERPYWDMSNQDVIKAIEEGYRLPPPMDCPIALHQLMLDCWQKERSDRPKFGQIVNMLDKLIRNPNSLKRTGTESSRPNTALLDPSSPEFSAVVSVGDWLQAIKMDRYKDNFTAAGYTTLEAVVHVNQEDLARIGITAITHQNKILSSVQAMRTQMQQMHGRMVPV
Sequence of Ephrin type-A receptor 2 (Homo sapiens) (P29317 whole entry): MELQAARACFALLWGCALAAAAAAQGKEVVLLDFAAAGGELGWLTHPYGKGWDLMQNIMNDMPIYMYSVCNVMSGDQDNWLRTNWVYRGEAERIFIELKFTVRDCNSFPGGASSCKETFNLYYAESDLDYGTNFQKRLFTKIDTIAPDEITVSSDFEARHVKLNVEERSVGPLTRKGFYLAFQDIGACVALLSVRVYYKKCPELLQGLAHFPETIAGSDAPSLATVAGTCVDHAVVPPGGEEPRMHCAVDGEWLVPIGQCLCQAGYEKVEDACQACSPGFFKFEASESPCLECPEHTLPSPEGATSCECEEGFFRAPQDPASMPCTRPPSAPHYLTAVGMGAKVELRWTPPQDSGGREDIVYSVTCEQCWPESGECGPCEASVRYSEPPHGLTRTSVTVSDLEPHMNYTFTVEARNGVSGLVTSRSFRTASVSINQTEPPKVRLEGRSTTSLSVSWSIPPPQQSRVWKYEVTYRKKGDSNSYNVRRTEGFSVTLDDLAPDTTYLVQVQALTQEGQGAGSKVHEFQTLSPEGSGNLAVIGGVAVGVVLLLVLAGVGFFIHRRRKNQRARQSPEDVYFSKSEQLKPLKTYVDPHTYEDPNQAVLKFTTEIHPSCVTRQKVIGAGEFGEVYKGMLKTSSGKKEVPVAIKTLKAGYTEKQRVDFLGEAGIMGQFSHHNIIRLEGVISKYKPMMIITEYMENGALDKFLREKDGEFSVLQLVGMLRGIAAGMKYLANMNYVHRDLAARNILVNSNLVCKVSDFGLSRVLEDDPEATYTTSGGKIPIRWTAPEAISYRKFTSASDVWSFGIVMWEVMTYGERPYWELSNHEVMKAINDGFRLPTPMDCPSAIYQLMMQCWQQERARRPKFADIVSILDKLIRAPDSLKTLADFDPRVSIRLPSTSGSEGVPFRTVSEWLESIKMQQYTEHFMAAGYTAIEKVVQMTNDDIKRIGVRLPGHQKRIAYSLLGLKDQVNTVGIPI

On to `CC(C)COC(=O)c1ccc2c(c1)/C(=C/Nc1ccc(S(N)(=O)=O)cc1)C(=O)N2`, for which the inhibition in [1] was -2.28%; in experiment [2] it was -2.38%; in [3] it was 3.71%; in [4] it was -3.29%; in [5], -3.24%; in experiment [6], -2.74%. Further, the inhibition in [7] is 0.31%; in experiment [8], -1.11%; in experiment [9] it was 1.79%; in [10] it was -3.84%.
Regarding `CN1CCC(n2cnc(-c3ccc(F)cc3)c2-c2ccnc(Nc3ccccc3)n2)CC1`, the inhibition in [1] came out at 15.5%; in [2], 9.65%; in experiment [3] it was 49.1%; in [4] it was 0.44%; in [5], 0.04%; in experiment [6], 1.78%. Further, the inhibition in [7] is 4.18%; in experiment [8] it was 7.5%; in experiment [9], 13.3%; in experiment [10] it was 12.9%.
Take `CCn1cc(-c2ccnc3[nH]ccc23)c(-c2cccc(NC(=O)Nc3ccc(OCc4ccccc4)cc3)c2)n1`: the inhibition was -1.25% in [1]; 0.93% in [2]; -1.31% in experiment [3]; 1.83% in experiment [4]; 0.05% in experiment [5]; 0.1% in experiment [6]. The inhibition was 1.02% in experiment [7], 0.23% in experiment [8], 3.4% in [9] and -2.33% in [10].
In the case of `Cc1ccc(O)cc1Nc1ccnc2cc(-c3ccccn3)ccc12`, the inhibition in [1] worked out at 15.3%; in [2], 3.59%; in experiment [3] it was 30.4%; in experiment [4], 34.4%; in experiment [5], 80.2%; in [6], 79.3%. Besides, the inhibition is 87.5% in [7], 91.2% in [8], 90.9% in experiment [9] and 90.5% in experiment [10].
Regarding `c1ccc(COc2ccc(Nc3ncnc4ccc(-c5ccco5)cc34)cc2)cc1`, the inhibition in experiment [1] is 5%; in experiment [2] it was -0.19%; in [3] it was -1.64%; in [4], 0.9%; in experiment [5], -0.47%; in experiment [6] it was -0.08%. Also, the results for the inhibition in experiment [7], in experiment [8] and in [9] were 0.71%, 0.05% and 2.86%, respectively.
As for `COC(=O)c1sc(-n2cnc3cc(OC)c(OC)cc32)cc1OCc1ccccc1C(F)(F)F`, the inhibition was -0.3% in experiment [1]; -1.64% in experiment [2]; 1.53% in experiment [3]; 2.23% in experiment [4]; 3.86% in experiment [5]; 4.53% in experiment [6]. Further, the inhibition was found to be 3.54% in experiment [7], 9.09% in experiment [8], 4.17% in experiment [9] and 6.43% in experiment [10].
Take `CNC(=O)c1cc(-c2ccc(F)cc2)cc(-c2ccc(S(=O)(=O)N3CCCC3)cc2)c1N`: the inhibition in experiment [1] is 0.62%; in [2] it was -0.37%; in experiment [3], 2.95%; in [4], -2.99%; in experiment [5], -1.92%; in [6] it was 2.55%. The inhibition in experiment [7] was 2.23%; in experiment [8], 5.15%; in experiment [9], 6.55%; in experiment [10] it was 2.73%.
In the case of `Fc1ccc(-c2cc(-c3c[nH]nc3-c3ccccn3)ccn2)cc1`, the inhibition in experiment [1] is 5.56%; in [2], -1.9%; in [3] it was 6.43%; in experiment [4], 1.25%; in [5], 0.94%; in [6] it was 3.9%. Further, the inhibition in experiment [7] came out at 4.31%; in experiment [8] it was 11.9%; in experiment [9] it was 14.8%; in experiment [10] it was 3.6%.
With `Nc1ncc(-c2cccc(S(N)(=O)=O)c2)c2scc(-c3ccc(F)c(Cl)c3)c12`, the inhibition in experiment [1] stood at 5.52%; in experiment [2], 1.23%; in experiment [3], 3.47%; in [4], 41%; in experiment [5], 89.7%; in [6] it was 27.4%. In addition, the inhibition in [7] came to 68.6%; in experiment [8], 54.9%; in [9] it was 92%; in [10], 67.8%.
In the case of `COc1cccc(-c2c[nH]c3c(N/N=C/c4ccncc4)ncnc23)c1`, the inhibition is 2.55% in experiment [1]; 2.51% in experiment [2]; 22.9% in experiment [3]; 3.62% in experiment [4]; 14.6% in [5]; 3.44% in experiment [6]. Besides, the inhibition in experiment [7] came out at 6.01%; in experiment [8], 8.17%; in [9] it was 30.5%; in experiment [10], 10.3%.
For the compound `Cc1cccc(Nc2ncc(-c3ccccc3)o2)c1`, the inhibition in experiment [1] was 2.62%; in experiment [2] it was -0.51%; in experiment [3] it was 1.2%; in experiment [4] it was 2.27%; in experiment [5], 1.53%; in [6], 2.3%. Further, the inhibition amounted to 2.7% in [7], 5.68% in [8], 5.88% in experiment [9] and 0.55% in [10].
Consider `COc1cc(N2CCN(C(C)C)CC2)ccc1Nc1nc(Nc2ccc(F)cc2C(N)=O)c2cc[nH]c2n1`, for which the inhibition was 79.5% in experiment [1]; 56.5% in experiment [2]; 90.4% in [3]; 0.87% in experiment [4]; -0.92% in [5]; 1.78% in [6]. For the same compound, the inhibition in experiment [7] worked out at 1.28%; in [8], 4.96%; in experiment [9], 6.43%; in experiment [10], 4.59%.
With `NS(=O)(=O)c1ccc(Nc2ncc(-c3ccccc3)o2)cc1`, the inhibition was 0.87% in [1]; 2.14% in experiment [2]; 0.87% in experiment [3]; 2.66% in experiment [4]; 3.5% in experiment [5]; 2.94% in experiment [6]. Moreover, the inhibition in experiment [7] worked out at 4.57%; in experiment [8], 7.23%; in experiment [9], 12%; in experiment [10], 5.54%.
In the case of `COc1ccc(-c2nn3ncccc3c2-c2ccnc(Nc3ccc4c(c3)OCCO4)n2)cc1`, the inhibition in [1] is 5.19%; in experiment [2], 0.11%; in [3] it was 17.8%; in [4], -0.24%; in experiment [5] it was 0.86%; in experiment [6] it was -1.04%. For the same compound, the inhibition in [7] was 0.38%; in [8] it was 0.61%; in [9], 13.8%; in experiment [10], 1.72%.
On to `Clc1ccc(-c2nn3ncccc3c2-c2ccnc(Nc3ccccc3)n2)cc1`, for which the inhibition was 14.4% in [1]; 9.72% in experiment [2]; 53.3% in experiment [3]; -1.33% in [4]; 2.12% in [5]; 1.69% in [6]. Further, the inhibition in experiment [7] came to 7.97%; in experiment [8], 3.45%; in experiment [9] it was 23.3%; in [10], 8.11%.
`CN1CCC(n2cnc(-c3ccc(F)cc3)c2-c2ccnc(N)n2)CC1`: the inhibition in [1] was 1.75%; in experiment [2], -4.77%; in [3], 0.83%; in experiment [4], 0.47%; in experiment [5], -0.42%; in experiment [6], 1.8%. The inhibition in experiment [7] was 2.95%; in experiment [8], 5.99%; in experiment [9] it was 7.11%; in experiment [10], 5.98%.
Regarding `CCOc1ccc2c(-c3ccnc(Nc4cccc(C(F)(F)F)c4)n3)cnn2n1`, the inhibition in experiment [1] is -0.36%; in experiment [2], 0.8%; in experiment [3], 0.09%; in [4] it was 1.2%; in [5], 0.67%; in [6] it was 1.59%. Moreover, the inhibition in experiment [7] amounted to 5.76%; in [8] it was 6.67%; in [9], 9.91%; in experiment [10] it was 7.74%.

One may read the inhibition as the relative decrease from the control value, in per cent.

Source of the values: ChEMBL document CHEMBL1961873, “Compounds: GSK PKIS; Assays: Nanosyn kinase panel” (2012).
